Shown are actives, neighbours in structure and some others; about 9.4% of the full set was active somewhere.
NPC1 promoter act: activates the NPC1 promoter | Potency, µM (titrated, usually from 9.22 µM), without a hit: at the top dose activation, most hits filed as activators | AID 485313 | Huh7 NPC1 promoter luciferase reporter, 24 h | actives 2.4% (n = 320,000); further: % of control where 0% means no effect; nearly all actives have a fitted effect of over 60% in size
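Cells: Huh7 expressing luciferase under the NPC1 promoter, 1500/well. Seeded 2 h, compound added, incubated 24 h at 37 °C. Luciferase reagent, 10 min ambient, then luminescence.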
ELG1 genotox: genotoxicity induction in ELG1-luciferase HEK293T cells; Potency, µM (titrated, usually from 46 µM), without a hit: top-dose activity change, positive = activation, usual class: activators; actives 1.3% (n = 330,000); HEK293T ELG1-luciferase reporter, luminescence, 16 h; further: % of control where 0% means no effect; nearly all actives have a fitted effect of over 60% in size
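Genotoxicity was scored as increased ELG1-luciferase reporter signal, measured by ONE-Glo luminescence (30 min, room temperature). Compound or vehicle exposure of the HEK293T reporter cells lasted 16 hr at 37°C.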
ELG1 repair inh: ELG1-dependent DNA repair inhibition; HEK293T ELG1-luciferase reporter, luminescence, 16 h; DNA damage induced by 5-fluorouridine; Potency, µM (titrated, usually from 46.1 µM), inactives show top-dose activity change, negative = inhibition, hits mostly inhibitors; actives 2.3% (n = 330,000); AID 504467; further: on the % scale 0 is the no-effect control and ±100 the full control effect; nearly all actives have a fitted effect of over 55% in size
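Cells (2,000 per well) received 5-fluorouridine plus test compound or DMSO and were incubated 16 hr at 37 °C, 5% CO2. Luciferase activity was read by luminescence 30 min after ONE-Glo addition; signal suppression marked inhibition of damage-induced ELG1 function.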
SMN2 splice enh: SMN2 splice variant enhancement; HEK293 SMN2-luciferase splicing reporter, luminescence, 30-36 h; Potency, µM (titrated, usually from 46.1 µM), for inactives: at the top dose activity change, positive = activation, actives largely listed as activators; actives 2.8% (n = 210,000); further: % of control where 0% means no effect; nearly all actives have a fitted effect of over 55% in size
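HEK293 cells carry an SMN2 minigene-luciferase reporter in which exon 7 inclusion puts luciferase in frame. Cells were seeded at 2000 cells/well, attached for 10-12 hours, then exposed to compounds for 30-36 hours at 37C before ONE-Glo luminescence.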
FLuc counter: firefly luciferase modulation, counter-screen for miR-21 project; P08659; purified FLuc, Km substrates, luminescence inhibition; Potency, µM (doses to about 57.5 µM), for inactives: at the top dose activity change, negative = inhibition, hits mostly inhibitors; actives 6.9% (n = 360,000); AID 588342;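 further: plate controls were vehicle for no effect and reference inhibitor for full effect; nearly all actives have a fitted effect of over 55% in size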
Target sequence (P08659 whole entry, looked up): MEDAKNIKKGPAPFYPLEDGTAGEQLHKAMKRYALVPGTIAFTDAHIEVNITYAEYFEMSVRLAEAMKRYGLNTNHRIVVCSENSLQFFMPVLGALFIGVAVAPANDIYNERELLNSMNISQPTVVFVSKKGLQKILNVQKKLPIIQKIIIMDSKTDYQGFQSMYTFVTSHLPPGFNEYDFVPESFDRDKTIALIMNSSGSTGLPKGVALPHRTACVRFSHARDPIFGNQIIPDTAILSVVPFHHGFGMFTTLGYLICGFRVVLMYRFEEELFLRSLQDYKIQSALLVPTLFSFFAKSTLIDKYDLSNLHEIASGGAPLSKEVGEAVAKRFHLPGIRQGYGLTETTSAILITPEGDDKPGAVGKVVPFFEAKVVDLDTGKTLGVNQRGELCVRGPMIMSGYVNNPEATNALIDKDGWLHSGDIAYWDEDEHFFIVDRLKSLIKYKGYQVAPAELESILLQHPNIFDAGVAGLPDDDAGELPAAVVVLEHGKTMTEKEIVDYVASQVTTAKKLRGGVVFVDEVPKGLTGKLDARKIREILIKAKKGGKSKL
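Biochemical qHTS of compounds, final roughly 60 µM downward over six points, against 10 nM purified firefly luciferase using Km concentrations of substrates (10 uM D-luciferin, 10 uM ATP) in Tris acetate pH 7.5 buffer; luminescence output.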
Rab9 prom act: activators of Rab9 promoter; Huh7 Rab9 promoter-luciferase reporter, luminescence, 24 h; Potency, µM (series often up to 9.22 µM), for inactives: at the top dose activation, negative = inhibition, most hits filed as activators; actives 2.8% (n = 320,000); further: % of control where 0% means no effect; nearly all actives have a fitted effect of over 60% in size
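Steps: seed 1500 Huh7 Rab9-luc cells per well, rest 2 h at 37 °C; add compound in DMSO; incubate 24 h; add luciferase reagent, 10 min ambient; read luminescence.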
Active calls of the source: *; ? = inconclusive; . = no result given; [ ] = another dose, or the depositor's remark. The call rests on the fitted dose curve; in most records, active means well fitted curve in the direction sought with a large enough effect; inconclusive means small, poorly fitted or top-dose-only effect, or another doubt; inactive means no such curve, though single readings can be large; an effect the other way counts as inactive or inconclusive. Potency means the concentration at half of the fitted maximal effect.

SMILES | NPC1 promoter act | ELG1 genotox | ELG1 repair inh | SMN2 splice enh | FLuc counter | Rab9 prom act
Cc1csc(NC(=O)c2ccc(Cn3nc(C)c(Br)c3C)o2)n1 | -0.4% | -0.2% | 9.2µM* | . | -10.6% | -2.4%
CC(=O)n1cc(/C=N/NC(=O)c2cccc(O)c2)c2ccccc21 | -2.5% | 13.4% | ? | . | 9.53µM* | 3.4%
COc1ccc(NC(=O)CSc2nc(N)c(C(=O)Nc3ccc(N(C)C)cc3)s2)cc1 | ? | ? | ? | -17.1% | 1.35µM* | 3.16µM*
COC(=O)[C@@]1(Cc2ccc(F)cc2)[C@H]2c3cc(C(=O)N(C)C)n(Cc4cc(F)c(F)c(F)c4)c3C[C@H]2CN1C(=O)c1ccccc1 | . | . | . | 3.0% | . | .
CCOc1ccc(-c2ccc(NS(=O)(=O)c3cc(C)c(C)cc3C)cc2)nn1 | . | . | . | . | -19.8% | .
O=C(NCC1CCCO1)c1cn(Cc2ccccc2)nc1-c1ccccc1 (centres undefined) | -3.0% | -0.8% | 1.3% | . | 1.2% | -6.6%
CC(=O)Nc1ccc(CN2CCCN(C)CC2)cc1 | -3.3% | -4.2% | -9.0% | . | -0.4% | -2.1%
O=C(O)c1ccc(N/N=C/c2cc(Br)cs2)cc1 | 0.0891µM* | ? | ? | . | 0.239µM* | 0.1µM*
C=CCNC(=O)c1ccc(OC2CCN(S(=O)(=O)N(C)C)CC2)cc1 | 16.0% | 13.8% | 15.3% | . | 16.9µM* | ?
O=C(c1ccc(Br)o1)N1CCN(C/C=C/c2ccccc2)CC1 | 1.4% | -0.7% | -16.0% | -13.8% | -1.1% | 4.2%
CC(C)Nc1cc(C(C)(C)C)nc2c(-c3ccccc3)cnn12 | ? | ? | ? | . | 10.7µM* | 2.82µM*
C=CCN=C(NC#N)SCC(=O)c1cccc(OC)c1 | 3.55µM* | 6.1% | ? | ? | ? | ?
CCOC(=O)c1c(-c2ccccc2)cn2c(C)cc(C)nc12 | 3.16µM* | 16.4µM* | ? | 11.2µM* | 3.38µM* | 2.82µM*
CCOc1ccccc1N(C)C(=O)Cn1cnc2onc(-c3ccc(F)cc3)c2c1=O | . | . | . | . | -11.9% | .
CCOC(=O)Cc1csc(NC(=O)Nc2cccc(OC)c2)n1 | 12.7% | -1.7% | -20.3% | . | 15.1µM* | -1.3%
CCOc1ccc(C(=O)OCc2cc(=O)n3cc(C)sc3n2)cc1 | . | . | . | . | -1.4% | .
Brc1ccc(/C=N/Nc2ncnc3c2cnn3Cc2ccccc2)cc1 | -3.8% | 1.6% | 5.1% | 2.5% | -2.3% | -7.0%
COc1ccc(Cl)cc1NC(=O)CSC1=Nc2ccccc2C2=NC(CC(=O)NCc3cccs3)C(=O)N12 (centres undefined) | . | . | . | -6.2% | -10.2% | .
CC(C)(C)[C@H]1COC(=O)[C@@H](Cc2ccc(F)cc2)CC/C=C/C[C@@H](CC(=O)N[C@@H](CO)Cc2ccccc2)C(=O)N1 | . | -4.4% | 25.9µM* | . | . | .
CC(C)(C)NC[C@@H](O)COc1nsnc1N1CCOCC1 | . | . | . | -2.2% | . | .
O=C(c1cc(S(=O)(=O)N2CCOCC2)ccc1F)N(Cc1nnc(-c2ccccc2Cl)o1)C1CC1 | -1.6% | -5.9% | ? | . | 1.9% | -0.3%
Cn1c(=O)oc2cc(S(=O)(=O)N3CCCC(C(=O)NC4CCCc5ccccc54)C3)ccc21 (centres undefined) | -3.9% | -7.9% | 2.91µM* | -9.0% | -3.1% | -0.5%
OC1C2COC(O2)[C@H](O)C1O (some centres undefined) | . | . | . | -4.0% | . | .
CCc1ccccc1S(=O)(=O)Cc1ccc(C(=O)N2CCN(c3ccccc3OC)CC2)o1 | -3.3% | -26.0% | 23.1µM* | -14.9% | 9.7% | -5.8%
CCOC(=O)c1c(C)oc2nc(C)nc(N3CCN(c4cccc(C(F)(F)F)c4)CC3)c12 | . | . | . | . | 5.1% | .
O=C(c1csnn1)N1CCC2(CCCN(Cc3cc(C(F)(F)F)cc(C(F)(F)F)c3)C2)CC1 | . | . | . | -5.6% | . | .
O=c1nc(Nc2cccc(Cl)c2)oc2cc(Cl)oc(=O)c12 | 17.7% | 5.8% | ? | . | 13.5µM* | -1.9%
C=CCn1cc(/C=N\NC(=O)c2cc3c(ccc4ccccc43)o2)c2ccccc21 | -0.6% | -6.4% | ? | 3.0% | ? | 3.9%
COc1ccc2c(c1)[nH]c1c(N3CCSCC3)ncnc12 | -0.6% | -10.0% | 9.2µM* | . | ? | -18.9%

Screening data: PubChem BioAssay, National Center for Advancing Translational Sciences (NCATS)
